Results filed as inconclusive are left out. A number with no mark means an inactive call. Activity calls are given as the source filed them. Calls come from the whole dose curve. Starred links: 1 amine or outer side, 2 acyl side, 3 side chain; linkers in the order of their positions; H or OH if unused. Non-standard residues stand in square brackets, D forms with d. Residues, ends and D or L forms follow the SMILES beside them. ξ: configuration not given here. X1 = CCCCCCCCCC(=O)[C@H](C(=O)[*:2])[C@@H]1CNC(=O)[C@@H](N[*:1])CS1; ξL = CC(C)CC(N)C(=O)O
Assay: qHTS for inhibitors of Rabies Virus screened against the NCATS CANVASS Library (AID 1347402); note: 0% is about no effect
Details: Rabies virus infection cell assay; series mostly up to 45.9 µM; activity change, negative = inhibition: at the top concentration
In the case of `CC1=C(C)C(=O)OC(C(C)C2(O)CCC3C4C5OC5C5(O)CC=CC(=O)C5(C)C4CCC32C)C1` (stereo not drawn), the “activity change, negative = inhibition” value is reported as -2.28%.
In the case of `CC(=O)[C@@H]1[C@@H](O)C[C@H]2[C@]3(C)CC[C@H]4C(C)(C)CCC[C@]4(CO)[C@H]3C[C@H]3OC(=O)[C@@H]1[C@@]32C`, the “activity change, negative = inhibition” value is reported as -19%.
In the case of `CC(=O)NC[C@@H]1O[C@H](CC/C=C(C)/C(C)=C/C=O)[C@H](C)C[C@H]1O`, the “activity change, negative = inhibition” value is reported as 5.68%.
For `C[C@@H]1O[C@H](c2c(O)cc(O)c3c(=O)cc(-c4ccc(O)cc4)oc23)[C@H](O)[C@H](O)[C@H]1O`, the “activity change, negative = inhibition” value was -2.2%.
With `CCCc1c2c([nH]c(=O)c1C)C(=O)c1[nH]c(=O)c(C)c(CCC)c1C2=O` the “activity change, negative = inhibition” value was -31.7%.
For `C[C@]12CC[C@]3(C1)[C@H](CC2=O)CC(OC(=O)c1ccccc1)[C@H]1[C@@](CO)(C(=O)O)CCC[C@@]13C` (stereo partly drawn), the “activity change, negative = inhibition” value was -3.93%.
For `CCCCCCCCCC(=O)[C@@H]1C(=O)N[C@@H](CC(C)C)C(=O)N[C@H](C)C(=O)N2CCC[C@H]2C(=O)N[C@@H](C(C)C)C(=O)N[C@H]2CS[C@H]1CNC2=O` (cyclo(L[dA]PV[X1])), the “activity change, negative = inhibition” value was -9.71%.
In the case of `CC(CCC[C@]1(C)C(=O)C=C[C@@]23C[C@]4(C)O[C@@H](C[C@@H]4[C@H]2O)C31)C(=O)O` (stereo partly drawn), the “activity change, negative = inhibition” value is reported as -0.0817%.
In the case of `CC(=O)O[C@H]1C[C@@]2(C)[C@@H](CC[C@H]3[C@@]4(C)C=CC(=O)[C@@H](C)[C@@H]4[C@H](OC(C)=O)C(=O)[C@@]32C)/C1=C(\CCC=C(C)C)C(=O)O`, the “activity change, negative = inhibition” value is reported as -0.717%.
In the case of `O=C(O)CC1OC(=O)c2c(O)cccc21` (stereo not drawn), the “activity change, negative = inhibition” value is reported as 3.89%.
With `CC[C@@H](C)[C@H]1NC(=O)C(CC(C)C)NC(=O)[C@@H](CC(C)C)NC(=O)[C@H](Cc2c[nH]c3ccccc23)NC(=O)CNC(=O)[C@@H](CC(N)=O)NC1=O` (stereo partly drawn) (cyclo(GW[dL][ξL][dI][dN])) the “activity change, negative = inhibition” value was -11.9%.
With `O=C1OC(CCO)c2cccc(O)c21` (stereo not drawn) the “activity change, negative = inhibition” value was 18.4%.
With `C=CC(C)(C)C(=O)[C@@H](C)[C@@H]1CC[C@@](C)(C=C)O1` the “activity change, negative = inhibition” value was 11.4%.
For `C[C@@H]1C(=O)[C@]23CC[C@H]1C[C@]21O[C@H]2C(C)(C)C=CC(=O)[C@]23COC1=O`, the “activity change, negative = inhibition” value was -15.3%.
With `CC1C(=O)C23CCC1C[C@]21O[C@@H]2C(C)(C)C=CC(=O)[C@@]23COC1=O` (stereo partly drawn) the “activity change, negative = inhibition” value was -6.78%.
In the case of `C[C@H]1C[C@@H]([C@@H]2CC[C@]34O[C@H](CC[C@@]35C[C@H](C)C(=O)O5)CN24)OC1=O`, the “activity change, negative = inhibition” value is reported as 2.14%.
For `CC1(C)C=Cc2c(ccc3c2OC[C@@H](c2ccc(O)cc2O)C3)O1`, the “activity change, negative = inhibition” value was -31.3%.
For `CS/C=C/C(N)=O`, the “activity change, negative = inhibition” value was -10.9%.
With `COc1cc(C2OCC3C(c4ccc(O)c(OC)c4)OCC23)ccc1O` (stereo not drawn) the activity change, negative = inhibition was 3.04% [at 9.14 µM].
For `C/C=C/C=C/C1(O)C2C=C3C(=O)CC45C(=O)C(O)=C(C)C(=O)C4C1C1(C(=O)C(O)=C(C)C(=O)C351)C2C` (stereo not drawn), the “activity change, negative = inhibition” value was 1.29%.
With `CC1(C)CC[C@]2(CO)CC[C@]3(C)C(=CCC4[C@@]5(C)CC[C@H](O)C(C)(C)C5CC[C@]43C)C2C1` (stereo partly drawn) the “activity change, negative = inhibition” value was 0.666%.
With `C=C[C@]1(C)CC[C@@H]([C@H](C)C(=O)/C=C/C(C)C)O1` the “activity change, negative = inhibition” value was -3.71%.
With `CN1CCc2cc3c(c4c2C1(C)C(=O)c1cc(O)ccc1-4)OCO3` (stereo not drawn) the “activity change, negative = inhibition” value was -17.4%.
In the case of `O=Cc1ccc2n1C[C@@]1(C[C@H](O)[C@H](O)CO1)OC2`, the “activity change, negative = inhibition” value is reported as 10.3%.
In the case of `CO[C@@H]1[C@H](O)[C@@H](C)O[C@@H](OC[C@@H]2C(C)OC(=O)/C=C/[C@H](C)C(O[C@@H]3O[C@H](C)CC4(OC(=O)O[C@@H]4C)C3O)[C@@H](C)CC(C)C(=O)CC[C@H]3OC23)[C@@H]1OC` (stereo partly drawn), the “activity change, negative = inhibition” value is reported as -1.19%.
With `O=C1c2c(O)cc(O)cc2OC(c2ccc(O)cc2)C1O` (stereo not drawn) the “activity change, negative = inhibition” value was -19%.
With `COC1C(O)C(OC(N)=O)C(Oc2ccc3c(O)c(NC(=O)c4ccc(O)c(CC=C(C)C)c4)c(=O)oc3c2C)OC1(C)C` (stereo not drawn) the “activity change, negative = inhibition” value was 5.89%.
In the case of `CC[C@@H](c1cc(OC)c(OC)cc1OC)[C@H](C)[C@@H](/C(C)=C/c1cc(OC)c(OC)cc1OC)c1cc(OC)c(OC)cc1OC`, the outcome is reported as “inactive”.
With `CN1CCc2cc3c(c4c2[C@H]1[C@@H](O)c1ccccc1-4)OCO3` the “activity change, negative = inhibition” value was -21.3%.
With `C=C[C@]1(C)CC[C@@H]([C@H](C)C(=O)/C=C/C(C)(C)O)O1` the “activity change, negative = inhibition” value was -10.2%.
For `C[C@@]1(CCC(=O)Nc2c(O)ccc(C(=O)O)c2O)C(=O)C=C[C@]23C[C@H]4C[C@H](O[C@@]4(C)C2)C31` (stereo partly drawn), the “activity change, negative = inhibition” value was 6.93%.
With `[C-]#[N+][C@@]12C(=O)[C@@H]3[C@@H](O[C@@]4(C(=O)N(C)c5cccc1c54)C3(C)C)C(=O)[C@@]2(C)C=C` the “activity change, negative = inhibition” value was 42.5%.
For `Cc1cc(O)cc2c1C(=O)c1c(O)cc(O)cc1C2=O`, the “activity change, negative = inhibition” value was 4.13%.

Source: PubChem BioAssay (NCATS)
